We go through twelve sequences from paper PMC5700166.

Residue numbers refer to the chain shown, from its start.

Experiment in all cases: protein-binding microarray (PBM); PBM: ~300 nM protein, 6 mM HEPES pH 7.8, 80 mM KCl, 0.5 mM EDTA, 0.5 mM EGTA, 6% glycerol, 35 ng/ul poly-dIdC, 1% milk, 1 h, room temperature; Ap Aiptasia and Nv Nematostella (sea anemones) / Co Capsaspora / Aq Amphimedon (sponge) / Dm Drosophila / Hu human; RHD is the Rel homology domain; high values mean tight binding
Holding throughout (details): dsDNA, one strand shown

In one experiment the target is T1, GST-Ap-NF-kB RHD (Exaiptasia pallida (Aiptasia), UniProt A0A913YAJ5 2-422).
T1 sequence: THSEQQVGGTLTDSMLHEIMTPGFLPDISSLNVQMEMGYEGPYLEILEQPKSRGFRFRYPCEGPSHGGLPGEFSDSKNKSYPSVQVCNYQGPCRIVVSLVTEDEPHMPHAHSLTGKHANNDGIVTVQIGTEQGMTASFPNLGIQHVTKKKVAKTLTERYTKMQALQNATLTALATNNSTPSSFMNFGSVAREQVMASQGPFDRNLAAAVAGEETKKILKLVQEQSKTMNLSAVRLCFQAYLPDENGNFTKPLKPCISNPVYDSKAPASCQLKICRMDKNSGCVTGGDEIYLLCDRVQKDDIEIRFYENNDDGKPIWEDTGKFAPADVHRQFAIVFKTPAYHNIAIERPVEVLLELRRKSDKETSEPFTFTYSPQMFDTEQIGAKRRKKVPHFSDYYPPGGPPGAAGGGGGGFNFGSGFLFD

In experiment [1] the target is T2, GST-Nv-NF-kB (Ser allele) (Nematostella vectensis, UniProt A7UNT2 2-411).
T2 sequence: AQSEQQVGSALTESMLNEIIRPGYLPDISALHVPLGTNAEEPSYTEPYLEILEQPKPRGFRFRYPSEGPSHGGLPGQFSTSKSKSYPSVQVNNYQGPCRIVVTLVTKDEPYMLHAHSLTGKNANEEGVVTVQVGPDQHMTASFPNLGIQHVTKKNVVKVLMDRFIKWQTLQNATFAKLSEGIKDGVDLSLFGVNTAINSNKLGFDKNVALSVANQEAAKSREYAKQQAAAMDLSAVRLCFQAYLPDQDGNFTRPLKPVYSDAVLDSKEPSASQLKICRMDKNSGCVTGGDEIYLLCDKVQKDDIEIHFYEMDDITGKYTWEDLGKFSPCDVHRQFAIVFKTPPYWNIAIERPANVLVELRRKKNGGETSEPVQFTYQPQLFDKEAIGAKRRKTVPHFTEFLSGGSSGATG

The target in the next experiment is T3, GST-Co-NF-kB (Capsaspora owczarzaki, UniProt F1ARL5 200-546).
T3 sequence: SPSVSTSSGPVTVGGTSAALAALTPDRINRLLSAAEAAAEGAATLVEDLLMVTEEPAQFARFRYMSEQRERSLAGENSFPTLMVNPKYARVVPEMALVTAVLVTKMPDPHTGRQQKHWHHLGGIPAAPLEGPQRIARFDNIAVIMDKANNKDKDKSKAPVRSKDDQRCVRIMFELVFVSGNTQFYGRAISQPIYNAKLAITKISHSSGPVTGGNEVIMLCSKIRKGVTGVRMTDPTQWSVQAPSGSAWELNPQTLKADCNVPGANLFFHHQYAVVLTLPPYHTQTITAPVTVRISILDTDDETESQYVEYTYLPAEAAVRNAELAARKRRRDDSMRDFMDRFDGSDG

A further experiment addresses T4, GST-Dm-Relish (Drosophila melanogaster, UniProt Q94527 99-473).
T4 sequence: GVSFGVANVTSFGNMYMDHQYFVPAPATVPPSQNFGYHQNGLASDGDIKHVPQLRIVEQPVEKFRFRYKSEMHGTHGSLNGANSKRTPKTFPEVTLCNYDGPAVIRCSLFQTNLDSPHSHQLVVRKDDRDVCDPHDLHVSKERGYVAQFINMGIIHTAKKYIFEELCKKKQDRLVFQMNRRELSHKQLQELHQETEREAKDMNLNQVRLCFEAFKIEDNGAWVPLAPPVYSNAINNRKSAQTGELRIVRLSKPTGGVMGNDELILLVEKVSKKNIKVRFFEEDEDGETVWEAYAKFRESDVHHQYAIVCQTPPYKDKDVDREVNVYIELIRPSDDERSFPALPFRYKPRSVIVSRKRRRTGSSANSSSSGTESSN

The target in the next experiment is T5, GST-Aq-NF-kB (Amphimedon queenslandica, UniProt A9Y5G7 2-389).
T5 sequence: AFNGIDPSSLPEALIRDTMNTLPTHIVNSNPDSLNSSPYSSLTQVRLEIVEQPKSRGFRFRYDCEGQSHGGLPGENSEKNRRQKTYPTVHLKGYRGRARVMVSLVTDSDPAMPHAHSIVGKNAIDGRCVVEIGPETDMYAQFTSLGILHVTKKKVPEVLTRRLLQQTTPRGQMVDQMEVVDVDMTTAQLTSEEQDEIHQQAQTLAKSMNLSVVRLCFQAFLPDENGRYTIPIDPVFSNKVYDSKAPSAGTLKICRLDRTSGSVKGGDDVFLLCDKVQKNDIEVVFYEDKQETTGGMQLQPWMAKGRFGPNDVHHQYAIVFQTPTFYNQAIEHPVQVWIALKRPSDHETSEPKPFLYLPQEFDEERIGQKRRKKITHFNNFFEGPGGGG

For the next experiment, the target named is GST-Hu-p50 (Homo sapiens, UniProt P19838 7-356).
GST-Hu-p50, sequence (P19838 7-356): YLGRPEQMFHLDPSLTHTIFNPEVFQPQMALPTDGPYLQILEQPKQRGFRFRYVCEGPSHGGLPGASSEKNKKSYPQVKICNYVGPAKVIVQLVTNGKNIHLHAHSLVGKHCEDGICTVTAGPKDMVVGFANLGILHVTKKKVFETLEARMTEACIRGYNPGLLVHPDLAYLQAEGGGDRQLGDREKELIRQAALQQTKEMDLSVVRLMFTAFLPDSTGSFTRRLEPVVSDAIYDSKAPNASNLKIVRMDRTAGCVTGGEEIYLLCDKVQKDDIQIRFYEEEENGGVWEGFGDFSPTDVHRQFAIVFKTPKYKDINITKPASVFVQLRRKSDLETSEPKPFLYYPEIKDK
In experiment [2] the target is T6, GST-Nv-NF-kB (Cys allele) (Nematostella vectensis, UniProt E5G601 2-411).
T6 sequence: T2 sequence with R21Q, S66C, N207S, Q215E, A217V, K225E, E268A, E399D

In the case of “CCGATTAACATCAATTCCCCCCGTGATGTTAATCGGGTCTTGATTCGCTTGACGCTGCTG”, the binding signal with GST-Ap-NF-kB RHD was found to be 7.28 z-score; in experiment [1], 6.61 z-score; in the experiment with GST-Co-NF-kB it was 8.8 z-score; with GST-Dm-Relish it was 5.54 z-score; with GST-Aq-NF-kB, 5.76 z-score; in the experiment with GST-Hu-p50, 5.76 z-score.

In the case of “CCGATTAACATCAGATAAACCCCTGATGTTAATCGGGTCTTGATTCGCTTGACGCTGCTG”, the binding signal with GST-Ap-NF-kB RHD is 4.36 z-score; in experiment [2] it was 4.29 z-score; with GST-Dm-Relish, 5.22 z-score; with GST-Aq-NF-kB, 4.77 z-score; in the experiment with GST-Hu-p50, 4.53 z-score.

“CCGATTAACATCAAGGGGGGGACTGATGTTAATCGGGTCTTGATTCGCTTGACGCTGCTG”: the binding signal in the experiment with GST-Ap-NF-kB RHD worked out at 6.81 z-score; in experiment [1] it was 4.24 z-score; with GST-Co-NF-kB it was 5.71 z-score; with GST-Dm-Relish, 4.41 z-score; with GST-Aq-NF-kB, 4.98 z-score; with GST-Hu-p50 it was 4.74 z-score.

Turning to “CCGATTAACATCAGAAAAACACCTGATGTTAATCGGGTCTTGATTCGCTTGACGCTGCTG”, the binding signal stood at 2.56 z-score with GST-Ap-NF-kB RHD; 3.55 z-score in experiment [2]; 3.66 z-score with GST-Dm-Relish; 3.91 z-score with GST-Aq-NF-kB; 5.37 z-score in the experiment with GST-Hu-p50.

In the case of “CCGATTAACATCAGGCGAACCCCTGATGTTAATCGGGTCTTGATTCGCTTGACGCTGCTG”, the binding signal with GST-Ap-NF-kB RHD amounted to 1.57 z-score; in experiment [2] it was 1.1 z-score; in the experiment with GST-Dm-Relish, 1.37 z-score; with GST-Aq-NF-kB, 2.96 z-score; in the experiment with GST-Hu-p50, 1.53 z-score.

As for “CCGATTAACATCACGGAAACACCTGATGTTAATCGGGTCTTGATTCGCTTGACGCTGCTG”, the binding signal came out at 1.22 z-score in the experiment with GST-Ap-NF-kB RHD; 1.16 z-score in experiment [1]; 1.78 z-score with GST-Dm-Relish; 2.29 z-score with GST-Aq-NF-kB; 3 z-score with GST-Hu-p50.

In the case of “CCGATTAACATCAGGGGGAACAATGATGTTAATCGGGTCTTGATTCGCTTGACGCTGCTG”, the binding signal was determined as 5.8 z-score with GST-Ap-NF-kB RHD; 5.75 z-score in experiment [2]; 9.17 z-score with GST-Co-NF-kB; 3.62 z-score in the experiment with GST-Dm-Relish; 4.61 z-score with GST-Aq-NF-kB; 5.11 z-score with GST-Hu-p50.

In the case of “CCGATTAACATCAGCCCCGGTGTTGATGTTAATCGGGTCTTGATTCGCTTGACGCTGCTG”, the binding signal in the experiment with GST-Ap-NF-kB RHD came to 2.1 z-score; with GST-Co-NF-kB, 1.61 z-score; with GST-Aq-NF-kB, 2.37 z-score; with GST-Hu-p50, 1.58 z-score.

On to “CCGATTAACATCAGGGATGCCCCTGATGTTAATCGGGTCTTGATTCGCTTGACGCTGCTG”, for which the binding signal came to 6.96 z-score with GST-Ap-NF-kB RHD; 8.09 z-score in experiment [2]; 1.84 z-score with GST-Co-NF-kB; 9.08 z-score in the experiment with GST-Dm-Relish; 8.39 z-score with GST-Aq-NF-kB; 5.89 z-score with GST-Hu-p50.

Turning to “CCGATTAACATCAGAAACCCCCATGATGTTAATCGGGTCTTGATTCGCTTGACGCTGCTG”, the binding signal in the experiment with GST-Ap-NF-kB RHD amounted to 7.61 z-score; in experiment [2], 6.32 z-score; with GST-Co-NF-kB it was 2.76 z-score; with GST-Dm-Relish, 8.35 z-score; in the experiment with GST-Aq-NF-kB, 5.97 z-score; in the experiment with GST-Hu-p50 it was 6.52 z-score.

Turning to “CCGATTAACATCAGGAAAGGCCCTGATGTTAATCGGGTCTTGATTCGCTTGACGCTGCTG”, the binding signal came to 2.38 z-score with GST-Ap-NF-kB RHD; 2.62 z-score in experiment [2]; 5.48 z-score with GST-Dm-Relish; 5.31 z-score with GST-Aq-NF-kB; 2.61 z-score with GST-Hu-p50.

As for “CCGATTAACATCAGGACCTTCCCTGATGTTAATCGGGTCTTGATTCGCTTGACGCTGCTG”, the binding signal came out at 2.74 z-score with GST-Ap-NF-kB RHD; 2.66 z-score in experiment [2]; 1.9 z-score with GST-Dm-Relish; 5.89 z-score in the experiment with GST-Aq-NF-kB; 1.95 z-score with GST-Hu-p50.
